{"source": "PubChem BioAssay AID2685", "about": "(National Center for Advancing Translational Sciences (NCATS), 2010)", "note": "Screen size: about 320,000 compounds; about 2,100 (0.66%) were called active. Inconclusive results (about 53%) are left out. The call rests on the fitted dose curve; in most records, active means well fitted inhibition curve with a large enough effect in the signal ratio, with a control signal flat (not every such curve was filed as active); inconclusive means small, poorly fitted or top-dose-only effect, or effect the other way, or a change in a side signal; inactive means flat fitted curve, though single readings scatter; the % refers to the signal ratio. Shown is part of a subset that was picked to be rich in actives. Potency means the concentration at half of the fitted maximal effect.", "data": [{"experiment": "qHTS Assay for Lipid Storage Modulators in Drosophila S3 Cells;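 on cell number change: cells counted by Cell Tracker Red CMTPX staining in the red channel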; on lipid storage change, negative = inhibition: on the % scale 0 is the no-effect control and ±100 the full control effect", "details": "BODIPY lipid droplet fluorescence, 18-24 h, cells fed with added oleic acid; cell number change: measured here: cell count max response; series mostly up to 46.1 µM; lipid storage change, negative = inhibition: at the top concentration", "method_in_brief": "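Drosophila S3 cells loaded with oleic acid (400 uM, as added) and compounds at several concentrations; lipid droplets imaged by 488-nm laser-scanning cytometry, 500–530 nm intensity and object ratio to cell channel. Percent activity normalized to 20 uM Triacsin C.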", "units": {"cell number change": "%"}, "values": [{"compound": "CSc1nnc(-c2ccccc2)c(-c2ccccc2)n1", "lipid storage change, negative = inhibition": "11.7% (inactive)", "cell number change": -3.83}, {"compound": "O=S(=O)(NCC(c1ccccc1)N1CCC(O)CC1)c1ccc(Cl)cc1", "note": "(stereo not drawn)", "outcome": "inactive"}, {"compound": "COc1ccc(CCNC(=O)CN(Cc2ccc(Cl)cc2)S(C)(=O)=O)cc1OC", "outcome": "inactive", "cell number change": 5.74}, {"compound": "CN1/C(=C\\C(=O)c2cccc([N+](=O)[O-])c2)Sc2ccccc21", "Potency": "1.84 µM (active)", "cell number change": -22.2}, {"compound": "COc1ccc(N(CC(=O)Nc2ccc(C)c(C)c2)S(=O)(=O)c2c(C)n[nH]c2C)cc1", "lipid storage change, negative = inhibition": "28.1% (inactive)", "cell number change": 4.08}, {"compound": "COc1ccc(-n2nc(C(=O)NCC(=O)NCCCN3CCOCC3)c3ccccc3c2=O)cc1", "outcome": "inactive", "cell number change": -8.11}, {"compound": "C=CCNC(=O)/C(C#N)=C\\c1cc(Cl)c(OCC)c(OC)c1", "Potency": "14.6 µM (active)", "cell number change": -28.8}, {"compound": "CN=C1S/C(=C\\c2c(OC)cc(OC)cc2OC)C(=O)N1C", "Potency": "0.58 µM (active)", "cell number change": -1.21}, {"compound": "Cn1cnnc1Sc1ccc(C(F)(F)F)cc1[N+](=O)[O-]", "lipid storage change, negative = inhibition": "5.81% (inactive)", "cell number change": 20.3}, {"compound": "COc1ccc(Cl)cc1NC(=O)NCC1CCN(Cc2cc(C)ccc2C)CC1", "lipid storage change, negative = inhibition": "-4.05% (inactive)", "cell number change": -15.2}, {"compound": "Cc1cc(F)ccc1S(=O)(=O)N1CCCOC1CNC(=O)C(=O)NC1CCCC1", "note": "(stereo not drawn)", "lipid storage change, negative = inhibition": "-1.42% (inactive)", "cell number change": 13.2}, {"compound": "Cc1ccc(C2=NC3(CCCC3)NC2=S)cc1", "cell number change": 8.14, "lipid storage change, negative = inhibition": "6.56% [at 9.22 µM] (inactive)"}, {"compound": "CC(=O)c1c(C)[nH]c(C(=O)COC(=O)CN(C)S(=O)(=O)c2ccc(Cl)cc2)c1C", "Potency": "5.8 µM (active)"}, {"compound": "C=CCN1CC(=O)N2C(C)c3[nH]c4ccccc4c3C[C@H]2C1=O", "note": "(stereo partly drawn)", "lipid storage change, negative = inhibition": "8.32% (inactive)", "cell number change": 1.11}, {"compound": "CC1CCC2(CC1)NC(=O)N(CC(=O)Nc1ccc3c(c1)CCC3)C2=O", "note": "(stereo not drawn)", "lipid storage change, negative = inhibition": "13% (inactive)", "cell number change": -0.637}, {"compound": "CCCCn1nc2cc(C(=O)N[C@H](C)C3CCCCC3)ccc2c1OCC", "outcome": "inactive", "cell number change": -12}, {"compound": "N#Cc1ccc(-c2ccc(OCC(=O)Nc3cccnc3)cc2)cc1", "Potency": "13 µM (active)", "cell number change": -11.3}, {"compound": "CCc1cc(C(=O)N2CCCC(CCC(=O)N3CCN(c4ccccn4)CC3)C2)no1", "note": "(stereo not drawn)", "lipid storage change, negative = inhibition": "-10% (inactive)", "cell number change": -4.75}, {"compound": "C=CCNC(=O)/C(=C\\c1ccc([N+](=O)[O-])cc1)NC(C)=O", "lipid storage change, negative = inhibition": "-2.27% (inactive)"}, {"compound": "Cc1ccc(S(=O)(=O)NCCC(=O)NCCOc2ccccc2)cc1", "cell number change": 2.02, "lipid storage change, negative = inhibition": "-20.7% [at 0.0737 µM] (inactive)"}, {"compound": "CCOC(=O)/C(C#N)=C/N1CCOCC1", "lipid storage change, negative = inhibition": "-5.47% (inactive)", "cell number change": -2.81}, {"compound": "O=C(Cc1ccc(S(=O)(=O)N2CCOCC2)s1)Nc1ccc2c(c1)CCC2", "lipid storage change, negative = inhibition": "-2.06% (inactive)", "cell number change": -23.1}, {"compound": "O=C(CN1C(=O)/C(=C2\\SC(=S)N(C3CCS(=O)(=O)C3)C2=O)c2ccccc21)Nc1ccccc1", "note": "(stereo not drawn)", "lipid storage change, negative = inhibition": "3.37% (inactive)", "cell number change": -3.03}, {"compound": "O=S(=O)(Nn1cnnc1)c1ccc2ccccc2c1", "lipid storage change, negative = inhibition": "-1.16% (inactive)", "cell number change": -5.21}, {"compound": "O=C(O)c1ccccc1N/N=C/C1=C(N2CCOCC2)C(=C\\c2ccccc2)/CC1", "outcome": "inactive"}, {"compound": "CC(Sc1ccccc1)C(=O)N1CCN(S(=O)(=O)c2ccccc2F)CC1", "note": "(stereo not drawn)", "lipid storage change, negative = inhibition": "-1.62% (inactive)", "cell number change": -14.5}, {"compound": "COc1ccc(OC)c(CNc2ncc(-c3ccc(F)cc3)n2C)c1", "Potency": "32.6 µM (active)", "cell number change": -16.1}, {"compound": "O=C1CC(N2CCN(c3ccccc3)CC2)C(=O)N1CCc1ccccc1", "note": "(stereo not drawn)", "lipid storage change, negative = inhibition": "11.9% (inactive)", "cell number change": 0.673}, {"compound": "CCOc1ccc(NC(=O)CCN2CCCCC2)cc1", "lipid storage change, negative = inhibition": "-2.95% (inactive)", "cell number change": 9.23}, {"compound": "O=C(Cn1cccc1C(=O)c1ccccc1)NCCc1ccccc1", "outcome": "inactive"}, {"compound": "Cc1cccc(C(=O)Nc2ccc(O)cc2)c1", "lipid storage change, negative = inhibition": "-0.178% (inactive)", "cell number change": 4.55}, {"compound": "Cc1ccc(NC(=O)c2cc(=O)[nH]c3ccc(S(=O)(=O)N4CCOCC4)cc23)nc1", "cell number change": -6.73, "lipid storage change, negative = inhibition": "11.8% [at 0.0737 µM] (inactive)"}, {"compound": "O=C(NCC(=O)N1CCN(c2ccccc2)CC1)c1ccco1", "outcome": "inactive", "cell number change": 1.29}, {"compound": "Cc1cc(C)c(NC(=S)N2CCC(N(C)CC3CCCO3)CC2)c(C)c1", "note": "(stereo not drawn)", "Potency": "25.9 µM (active)", "cell number change": 6.74}, {"compound": "Cc1oc(/C=N/NC(=O)CN(c2ccccc2Br)S(C)(=O)=O)cc1Br", "outcome": "inactive", "cell number change": 0.768}, {"compound": "O=C(CSc1nnc(COc2ccccc2)o1)N1CCN(c2ccccc2)CC1", "lipid storage change, negative = inhibition": "2.5% (inactive)", "cell number change": 3.22}, {"compound": "O=C(O)[C@H]1CCCC[C@H]1C(=O)NCCc1ccccc1", "lipid storage change, negative = inhibition": "19.1% (inactive)", "cell number change": 7.81}, {"compound": "CN1C(=O)/C(=C/c2ccccc2Cl)Sc2ccc(C(=O)NCc3cccnc3)cc21", "lipid storage change, negative = inhibition": "9.31% (inactive)", "cell number change": -7.77}, {"compound": "O=C(COc1ccccc1)Nc1ccc(N2CCN(C(=O)c3ccco3)CC2)cc1", "lipid storage change, negative = inhibition": "1.13% (inactive)", "cell number change": 11.5}, {"compound": "Cc1c2cnn(CC(=O)NCc3ccccn3)c(=O)c2c(C)n1Cc1ccccc1", "lipid storage change, negative = inhibition": "6.37% (inactive)", "cell number change": -4.61}, {"compound": "COc1ccc(N(C)S(=O)(=O)c2cccc(C(=O)Nc3nnc(C4CC4)s3)c2)cc1", "lipid storage change, negative = inhibition": "-3.22% (inactive)"}, {"compound": "COc1ccc2[nH]cc(CCNC(=O)Cc3ccc(F)cc3)c2c1", "lipid storage change, negative = inhibition": "20.2% (inactive)"}, {"compound": "CCCOc1ccc(C(=O)O/N=C(\\CC)c2ccc(C)cc2)cc1", "lipid storage change, negative = inhibition": "17.6% (inactive)", "cell number change": 8.23}, {"compound": "CCN(C(=O)COC(=O)c1ccc(Cl)c(N)c1)C1CCS(=O)(=O)C1", "note": "(stereo not drawn)", "lipid storage change, negative = inhibition": "0.308% (inactive)", "cell number change": 6.77}, {"compound": "CC(=O)Nc1ccc(S(=O)(=O)NCCC(=O)OCc2nc(N)nc(Nc3ccccc3C)n2)cc1", "lipid storage change, negative = inhibition": "9.3% (inactive)", "cell number change": 3.4}]}]}
